JMJD2A Tudor – qHTS Assay for Inhibitors of JMJD2A-Tudor Domain; AID 504339, 2011; AlphaScreen JMJD2A-Tudor / H3K4me3 peptide binding; Lysine-specific demethylase 4A (Homo sapiens), O75164; Potency, µM (series often up to 114 µM), without a hit: at the top dose activity change, negative = inhibition, actives largely listed as inhibitors; 390,000 compounds, 4.4% hits; note: potency is the fitted concentration of half-maximal effect; % is set by controls: 0 for no effect and ±100 for the full control effect; nearly all actives have a fitted effect of over 50% in size
Target sequence (O75164 whole entry, looked up, the tested form may be a part): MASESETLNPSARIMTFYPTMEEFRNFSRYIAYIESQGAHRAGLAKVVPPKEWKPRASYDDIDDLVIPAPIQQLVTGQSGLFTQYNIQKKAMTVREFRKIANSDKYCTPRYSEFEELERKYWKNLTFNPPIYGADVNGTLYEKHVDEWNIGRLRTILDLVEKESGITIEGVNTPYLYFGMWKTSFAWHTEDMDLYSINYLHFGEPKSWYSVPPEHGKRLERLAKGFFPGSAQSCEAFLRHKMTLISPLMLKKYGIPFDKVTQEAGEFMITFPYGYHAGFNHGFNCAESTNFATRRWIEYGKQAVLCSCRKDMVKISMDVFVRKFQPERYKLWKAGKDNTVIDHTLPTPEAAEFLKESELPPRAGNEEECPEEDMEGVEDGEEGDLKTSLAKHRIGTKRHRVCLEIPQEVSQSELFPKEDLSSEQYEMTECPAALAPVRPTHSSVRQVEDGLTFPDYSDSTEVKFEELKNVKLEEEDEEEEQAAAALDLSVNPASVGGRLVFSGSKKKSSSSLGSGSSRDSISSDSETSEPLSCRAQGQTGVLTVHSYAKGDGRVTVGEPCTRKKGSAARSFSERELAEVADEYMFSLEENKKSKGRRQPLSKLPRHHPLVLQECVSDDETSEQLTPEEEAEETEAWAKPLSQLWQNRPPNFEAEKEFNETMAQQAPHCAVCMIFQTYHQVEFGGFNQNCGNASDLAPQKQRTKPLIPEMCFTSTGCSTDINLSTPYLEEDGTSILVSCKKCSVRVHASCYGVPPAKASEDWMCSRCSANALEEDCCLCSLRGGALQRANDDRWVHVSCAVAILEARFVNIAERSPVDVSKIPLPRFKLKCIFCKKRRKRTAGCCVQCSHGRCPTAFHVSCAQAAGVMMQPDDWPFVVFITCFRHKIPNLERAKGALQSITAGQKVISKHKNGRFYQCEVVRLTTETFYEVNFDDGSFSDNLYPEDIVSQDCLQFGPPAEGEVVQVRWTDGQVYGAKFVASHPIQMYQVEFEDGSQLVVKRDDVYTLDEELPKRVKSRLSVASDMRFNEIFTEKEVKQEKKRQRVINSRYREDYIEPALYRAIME
L3MBTL1 block – qHTS Assay for the Inhibitors of L3MBTL1; Lethal(3)malignant brain tumor-like protein 1 (Homo sapiens), Q9Y468; AlphaScreen L3MBTL1–H3K9me1 peptide binding; Potency, µM (highest dose often 57.1 µM), for inactives: at the highest dose activity, negative = inhibition, actives largely listed as inhibitors; 230,000 compounds, 0.66% hits; AID 485360, 2010; note: potency is the fitted concentration of half-maximal effect; % is set by controls: 0 for no effect and ±100 for the full control effect; nearly all actives have a fitted effect of over 60% in size
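First, the protein-peptide complex forms for 30 min at room temperature (L3MBTL1 50 nM, biotinylated H3K9me1 peptide 75 nM). Next, compounds are pin-transferred and incubated 30 min. Finally, AlphaScreen beads are added and read after 30 min.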
HP1b binding inh – HTS for Inhibitors of HP1-beta Chromodomain Interactions with Methylated Histone Tails; Chromobox protein homolog 1 (Homo sapiens), P83916; AlphaScreen HP1-beta / biotin-H3K9me3 peptide binding; Potency, µM (series often up to 114 µM), without a hit: at the top dose activity change, negative = inhibition, usual class: inhibitors; 390,000 compounds, 0.56% hits; AID 540317, 2011; note: potency is the fitted concentration of half-maximal effect; nearly all actives have a fitted effect of over 70% in size
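AlphaScreen: HP1-beta (50 nM) preformed 30 min with biotin-H3(1-18)K9me3 peptide (50 nM) in PBS pH 7.4, 0.01% Tween-20. Compound added for 30 min at RT, then streptavidin donor/nickel chelate acceptor beads (10 ug/mL) for 30 min.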
G9a block – qHTS Assay for Inhibitors of Histone Lysine Methyltransferase G9a. Histone-lysine N-methyltransferase EHMT2 (Homo sapiens), Q96KQ7. 350,000 compounds, 8.8% hits. Potency, µM (series often up to 102 µM), without a hit: at the highest dose activity, negative = inhibition, actives largely listed as inhibitors. G9a H3K9 monomethylation, AlphaScreen, 2 h. AID 504332, 2011; note: potency is the fitted concentration of half-maximal effect; % is set by controls: 0 for no effect and ±100 for the full control effect; nearly all actives have a fitted effect of over 75% in size
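Compounds were preincubated with 20 nM G9a for 15 min, after which biotinylated H3K9 peptide (500 nM) and SAM (20 uM) started a 2 h room-temperature reaction. Monomethylated product was quantified by antibody-based AlphaScreen chemiluminescence.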
PI5P4K alpha inh – qHTS for Inhibitors of phosphatidylinositol 5-phosphate 4-kinase (PI5P4K); PI5P4Kalpha enzyme, ADP-Glo luminescence, 60 min; hits give low values; 330,000 compounds, 1.2% hits; max response, %; active = max response of -50% or lower; inconclusive = between -30% and -50%; inactive = -30% or higher; note: value at the top dose of about 77 µM; % is set by controls: 0 for no effect and ±100 for the full control effect
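ADP-Glo luminescence end-point read after a 60 min room-temperature kinase reaction of PI5P4Kalpha plus substrate, initiated with ATP at 5 microM final. Buffer: 0.038 M HEPES pH 7.4, EGTA, 0.1% CHAPS, 5% DMSO.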
BAZ2B block – qHTS Assay for Inhibitors of BAZ2B; Bromodomain adjacent to zinc finger domain protein 2B (Homo sapiens), Q9UIF8; AlphaScreen BAZ2B-H3K14Ac peptide displacement; Potency, µM (titrated, usually from 114 µM), inactives show at the top dose activity change, negative = inhibition, hits mostly inhibitors; 360,000 compounds, 4.4% hits; AID 504333, 2011; note: potency is the fitted concentration of half-maximal effect; % is set by controls: 0 for no effect and ±100 for the full control effect; nearly all actives have a fitted effect of over 60% in size
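AlphaScreen displacement: compounds (up to 110uM) incubated 30 min at room temperature with a preformed 50 nM BAZ2B/50 nM biotinylated H3K14Ac peptide complex in PBS pH 7.4 with Tween-20. Donor and acceptor beads at 10 ug/mL final added, 20 min light-protected before reading.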
The depositor's hits bear a star; ? = inconclusive; . = no result given; [ ] = dose if it differs, or a comment. Hits are enriched below; roughly 11% of the tested compounds scored in any of these assays. Unless noted, calls come from the whole dose curve; as a rule, active = well fitted inhibition curve with a large enough effect; inconclusive = small, poorly fitted or top-dose-only effect; inactive = no such curve, though single readings can be large or run the other way.

SMILES | JMJD2A Tudor | L3MBTL1 block | HP1b binding inh | G9a block | PI5P4K alpha inh | BAZ2B block
CCCOc1ccc(OCCNC2CCCC2)cc1 | 89µM* | -1% | ? | 10µM* | 11 | ?
Cc1ccccc1CN1CCNC(=O)C1CC(=O)O (centres undefined) | -8% | 6% | 20% | 14µM* | -5 | -2%
Cc1c(C(=O)NC2CC(C)(C)NC(C)(C)C2)oc2c(Cl)cccc12 | . | . | . | . | -5 | .
Cc1csc2nc(CCNS(=O)(=O)c3ccc4c(c3)OCCO4)cn12 | -7% | -5% | 14% | 50µM* | 1 | 0%
COc1ccc(Cl)cc1NC(=O)Cn1c(=O)n(Cc2ccc(F)cc2)c(=O)c2cccnc21 | -7% | . | 19% | 2%[59 µM] | . | -1%
CCOC(=O)N1CCN(C(=S)NC(=O)c2cc(Br)ccc2Cl)CC1 | -12% | -7% | 7% | ? | -10 | -15%
Cc1cc(NC(=O)c2ccco2)cc(-c2nc3cc(Cl)ccc3o2)c1O | -12% | . | 57% | 27%[59 µM] | . | -12%
CCOc1ccc(C(=O)Nc2ccc3oc(-c4ccc5ccccc5c4)nc3c2)cc1 | 6% | . | 25% | 5%[59 µM] | . | 0%
CCN(C(=O)CSc1nc2ccccc2n1Cc1ccc(C(=O)OC)cc1)c1ccccc1 | -29% | . | 0% | -30%[12.7 µM] | . | -37%
CCCCSc1nc2c(cc1C#N)CCC2 | 154% | 48% | 203% | 4µM* | . | 198%
CC1(C)CC(=O)C(N=Nc2ccc(Cl)cc2)=C(O)C1 | -5% | -4% | 23% | 6% | 5 | 2%
O=C(NNC(=O)c1cccc(C(F)(F)F)c1)c1ccncc1 | -18% | . | 15% | 25µM* | -12 | ?
Nc1ccc(Nc2ccc([N+](=O)[O-])cc2[N+](=O)[O-])cc1 | ? | . | ? | 45µM* | -1 | 28µM*
CCOc1ccc(N2CC(NC(=O)c3ccc(Cl)cc3)CC2=O)cc1 (centres undefined) | 6% | . | 20% | -6%[59 µM] | . | 5%
Cc1ccc(-c2csc3ncnc(NCCN4CCOCC4)c23)cc1 | -8% | -4% | 32% | . | 5 | -26%
COc1ccc(C2(C(=O)Nc3ccc(S(=O)(=O)Nc4nc(C)cc(C)n4)cc3)CCCC2)cc1OC | -19% | 3% | 3% | 50µM* | 0 | -11%
Cc1ccc2nc(-c3ccc(NC(=O)COC(=O)c4cncc(Br)c4)cc3)sc2c1 | -5% | 1% | 12% | 25µM* | 2 | -5%
C=CCSC1=Nc2cc(OC)c(OC)cc2C2=NC(=O)CN12 | -16% | 1% | 28% | 50µM* | 1 | -19%
O=C(CN1CCN(S(=O)(=O)c2ccccc2)CC1)Nc1ccc(N2CCOCC2)cc1 | -9% | -3% | 19% | ? | -23 | -5%
O=C(NCc1nc2ccccc2n1Cc1ccccc1Cl)c1ccccc1 | -12% | . | 18% | -7%[59 µM] | . | -3%
C[n+]1ccccc1/C=C1\Sc2ccccc2N1CCO | ? | -5% | 33% | 50µM* | -10 | ?
O=C(/C=C/c1ccccc1)c1ccc2c(c1)OCCCCO2 | 41% | 1% | 95% | 21%[59 µM] | -1 | 23%
c1cc(-c2ccc(N3CCOCC3)cc2)n2ccnc2c1 | . | . | . | . | -7 | .
CCOc1ccc(C(=O)Nc2ccc(C(=O)OCc3cc(=O)n4ccsc4n3)cc2)cc1 | -9% | . | 40% | 19%[59 µM] | . | 1%
S=C(N/N=C/c1ccc(Cl)cc1)N1CCOCC1 | -28% | ? | -6% | ? | -4 | ?
O=c1/c(=C/c2ccco2)sc2n1CN(c1ccccc1)CN=2 | -18% | . | 0% | 13µM* | -10 | -6%
Cc1ccccc1CN1CCNC(=O)C1CC(=O)NCCN1CCCCC1=O (centres undefined) | -10% | . | 38% | 79µM* | 5 | -6%
